# Rows were chosen to be rich in hits. Some 4.3% of all compounds tested hit in one or more screens of this group.
# Peg3 prom inh = Peg3 promoter activity inhibition; 360,000 tested, 1.7% active; inhibition, % at 20 µM; HeLa PEG-Prom luciferase reporter, luminescence, overnight;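 active means inhibition of at least 50% at 20 µM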
# KKLEB tox = counter-screen for CF NF-kB inhibitors: cytotoxicity; 360,000 tested, 0.36% active; KKLEB CF airway cells viability, ATPlite luminescence, overnight; hits give low values; cells stimulated with P. aeruginosa culture filtrate; activity change (cytotoxicity), % at 5 µM; AID 602141;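 active means corrected activity change at or below -50% at 5 µM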
# HIF-2a inh = blocks HIF-2a reporter activity. 786-0 RCC cells HIF-2a reporter, luciferase luminescence, overnight. inhibition, % at 18.8 µM. 360,000 tested, 0.72% active. AID 624352;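 active means inhibition of the luminescence signal of 40% or more relative to plate controls, in a single-dose primary screen at 18.75 µM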
# MITF TRPM1 inh = MITF TRPM1 promoter inhibition in SK-MEL-5 cells | SK-MEL-5 TRPM1 promoter luciferase, 24 h | inhibition, % at 12.5 µM | 330,000 tested, 0.83% active;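 active means mean inhibition across replicates of 60% or more, whatever share of single replicates reaches that level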
# CF NFkB inh = cystic fibrosis NF-kB activation inhibition; KKLEB NF-kB-GFP reporter, PAF-induced, GFP fluorescence overnight; inhibition, % at 5 µM; 360,000 tested, 0.86% active; AID 588850;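 active means at least 50% inhibition at 5 µM, scaled per plate between neutral and stimulator controls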;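 further: PAF is a Pseudomonas aeruginosa culture filtrate used as stimulus; plate controls were PAF-stimulated DMSO wells for no effect and unstimulated DMSO wells for full effect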
# CHOP inhibitor = CHOP inhibition in unfolded protein response; 220,000 tested, 3.8% active; inhibition, % at 10 µM; CHO-K1 CHOP-promoter luciferase, tunicamycin-induced, 15-18 h;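 active means compounds that reduced the stress-induced luciferase reporter signal by more than about 70% of percent inhibition, limit read from the data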;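 further: 0% = tunicamycin plus vehicle and 100% = wells without tunicamycin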
# An asterisk follows results filed as active; . = not tested or not shown.
SMILES,Peg3 prom inh,KKLEB tox,HIF-2a inh,MITF TRPM1 inh,CF NFkB inh,CHOP inhibitor
CCOc1cc(/C=N/NC(=O)COc2ccc(Cl)cc2)ccc1OS(=O)(=O)c1ccccc1,13,11,17,-10,22,81*
O=C(COc1ccc2ccccc2c1)Nc1nnc(-c2ccco2)s1,.,.,.,.,.,72*
COC(=O)c1sc(S(=O)(=O)N2CCCCC2C)c(C(=O)OC)c1C (stereo unspecified),23,-4,8,7,-14,.
CC(=O)C[C@H](O)CC(=O)[C@@H]1OC(=O)CCCCC/C=C/Cc2ccccc21,-6,-10,27,-1,25,.
CC(C(=O)N(C1CC1)C1(C(=O)Nc2ccccc2)CCCC1)N1C(=O)c2ccccc2C1=O (stereo unspecified),5,0,-1,-15,0,74*
COc1ccc(C(=O)Nc2nncs2)cc1S(=O)(=O)N1CCOCC1,9,1,19,2,5,.
COc1ccc(-c2nc(NC(=O)Cn3c(=O)oc4ccccc43)sc2C)cc1,23,2,2,10,-5,50
COc1ccc(/C=C2\SC(=S)N(CCC(=O)Nc3ccc(O)cc3)C2=O)cc1,2,-12,25,-9,11,.
NC(Cc1ccc(C(F)(F)F)cc1)c1csc(NC(=O)Nc2ccccc2Cl)n1 (stereo unspecified),89*,23,13,.,-44,.
CCSc1nc(C)cc(C)c1S(=O)(=O)c1ccccc1C,17,-5,24,3,13,71*
NS(=O)(=O)c1ccc(NC(=O)COC(=O)c2cnccn2)cc1,-7,-4,18,1,-2,-2
CC(C)c1cc(C(=O)Nc2cc(Br)ccc2O)no1,-176,3,-347,-37,6,78*
Cc1cccc(Nc2nc(N)c([N+](=O)[O-])c(N3CCCC(C)C3)n2)c1 (stereo unspecified),55*,-18,-14,4,42,103*
CN(CC(=O)Nc1ccc(Cl)cc1)C(=O)CCc1nc2sc3c(c2c(=O)[nH]1)CCCC3,39,4,4,-8,-5,.
COc1ccc(C(=O)n2nc(-c3ccc(OC)cc3)nc2N)cc1,8,-19,-10,-16,16,23
O=C(Nc1cccc(O)c1)c1cc2nc(-c3ccccc3)cc(-c3ccccc3)n2n1,12,-8,13,-4,-4,84*
O=C(NNC(=O)c1ccccc1-n1cccc1)c1cncc(Br)c1,13,-20,-9,9,6,.
CSc1nnnn1-c1ccc(C)c(Cl)c1,11,4,13,9,10,-17
CCC(=O)Nc1cccc(-c2nc3ccccc3o2)c1,-54,16,-194,-13,-17,0
O=C(C1CCC(CNS(=O)(=O)c2cccc3nsnc23)CC1)N1CC=C(c2ccccc2)CC1 (stereo unspecified),16,-12,18,18,5,72*
CC(C)c1nc(SCC(=O)Nc2ccc3c(c2)OCO3)n[nH]1,13,5,13,4,14,56
Cc1ccc(-c2nc3cc(C)c(Br)c(C)n3c2CC(C)(C)C)cc1,-26,2,-34,.,-1,.
Oc1ccc2ccccc2c1CNc1cnc2ccccc2c1,-32,-21,-121,6,18,87*
Cc1ccc(C)c(N2CCN(C(=S)Nc3ccc4nc(N5CCN(C)CC5)cc(C)c4c3)CC2)c1,31,-11,1,85*,15,77*
Cc1nc2ccccc2cc1OCc1ccc(Cl)cc1,-87,3,-193,3,-8,83*
SMILES,Peg3 prom inh,KKLEB tox,HIF-2a inh,MITF TRPM1 inh,CF NFkB inh,CHOP inhibitor
FC(F)(F)C(F)(F)c1nc2nc(Cl)c(Cl)nc2[nH]1,4,2,7,.,3,.
O=C(N/N=C/c1cccc([N+](=O)[O-])c1)c1cc2ccccc2o1,1,-24,2,-18,28,95*
COc1cccc(CC(=O)OCC(=O)Nc2c(C)nn(-c3ccccc3)c2C)c1,-2,-6,4,-3,24,.
CC(C)=C(NC(=O)c1ccccc1)C(=O)NC(Cc1ccccc1)C(=O)O (stereo unspecified),8,4,4,2,-5,.
Cc1ccc2nc(-c3ccc(NC(=S)NC4CC(C)(C)NC(C)(C)C4)cc3)sc2c1,105*,-44,-195,-45,38,59
Cn1cc(-c2coc3c(C(=O)NCc4cccs4)cccc23)cn1,-38,-8,-71,.,18,.
COc1cccc(C(=O)N2CCC[C@@H]2C(=O)N2CCC[C@@H]2C(=O)NCc2ccccc2Cl)c1,.,.,-3,.,.,.
O=C(Nc1ccc(-c2nc3ccccc3[nH]2)cc1)c1ccco1,-137,-6,-337,-55,3,-14
CC(SC(C)C(=O)NN=Cc1cccc(Cl)c1)C(=O)NN=Cc1cccc(Cl)c1 (stereo unspecified),99*,11,6,6,-7,.
COc1ccc(NC(=O)CN(C)S(=O)(=O)c2ccc3c(c2)c(=O)n(C)c(=O)n3C)cc1,13,1,8,5,12,.
COc1ccc(Nc2nc(N3CCCC3)c3ccccc3n2)cc1,60*,1,6,15,-36,57
Cc1ccc([N+](=O)[O-])cc1N=Nc1c(C)[nH]n(C(N)=S)c1=O,-4,5,6,-19,-12,.
CC1=C(C(=O)N2CCCCCC2)CC(CC(=O)NC2CCCC2)C(=O)N1CCC1=CCCCC1 (stereo unspecified),.,.,1,.,.,.
COc1ccc(NC(=O)COC(=O)/C=C/C(=O)OCC(=O)Nc2ccc(OC)c(Cl)c2)cc1Cl,56*,-8,22,-7,-22,-1
C=CCNC(=S)NNc1nc(Nc2ccccc2)nc(N2CCCCC2)n1,9,-6,7,4,7,74*
O=C(N/N=C/c1ccccc1)c1c(O)c2ccccc2[nH]c1=O,-75,-16,-183,34,29,78*
Cc1ccc2nc(-c3ccc(F)cc3)nc(SCC(=O)NCC3CCCO3)c2c1 (stereo unspecified),12,1,6,10,3,.
Cc1ccc(-c2nnn(CC(=O)N3CCCc4ccccc43)n2)cc1,10,-7,-5,4,14,84*
CC#CCN1c2ccccc2[C@]23C[C@@H](C(=O)OC)N(C(=O)C4CCC4)C2=NC(C(=O)OC)=C(C(=O)OC)[C@H]13,75*,-6,15,-9,27,4
COc1ccc(/C=N/NC(=O)COc2ccc(Cl)cc2Cl)cc1Cn1nc(C)cc1C,21,0,13,22,-2,93*
Cc1ccc2nc3sc(C(=O)N4CCOCC4)c(N)c3cc2c1,-162,-2,-164,69*,0,.
O=C(Cc1ccccc1)N/N=C/c1cc(Br)cc(Br)c1O,54*,-13,14,20,17,.
CN(C)C1=NCCN1CCc1ccc(F)cc1,-53,6,10,4,10,.
CC(C)(C)c1ccc(OCC(=O)NNC(=O)C2CCCO2)cc1 (stereo unspecified),-8,7,4,4,-3,8

# Screening results: PubChem, several laboratories
